# Screening data: PubChem BioAssay, several laboratories
# Sampled rows, rich in hits. Any-hit rate of the full collection: about 0.5%.
# E coli growth-1: E. coli growth inhibition, primary screen, OD600. AID 1053175, 2014. OD600 absorbance (concentration not given with the values). 330,000 compounds, 0.21% hits. Escherichia coli growth, 23 h; hits give low values;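 active = OD600 absorbance below the run mean of sample wells minus 3.6 SD, in any replicate, cut at about 0.56 in these data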
# phage Ecoli inh: growth loss of phage-infected E. coli, primary screen, RecBCD inhibitor project, absorbance, with phage, HTS; inhibition, % at 11.9 µM; 360,000 compounds, 0.26% hits; AID 651602, 2012; in the data active = inhibition above about 11%
# E coli growth-2: E. coli V3065 growth inhibition, primary screen, counter-screen for AddAB inhibitor project, absorbance, OD600. 18 h. inhibition, % at 11.9 µM. 330,000 compounds, 0.27% hits;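 active = inhibition above the campaign's mean inhibition across all tested compounds plus 3 SD, cut at about 9.9% in these data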;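 also: uninfected addAB+ strain grown without phage in ampicillin broth; 0% = DMSO wells and 100% = ciprofloxacin 0.95 µg/ml wells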
# Tat export inh: E. coli Tat export inhibitors, primary screen, MC4100, TorA-mCherry reporter, fluorescence, single point; inhibition, % at 10 µM; 340,000 compounds, 0.036% hits; AID 488895, 2010;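 active = mean replicate inhibition at least 50% and at least half of replicates individually reaching 50%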;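 also: exported cargo escapes ClpAP degradation while cytoplasmic cargo is degraded and loses fluorescence; 0% = median of neutral control wells and 100% = median of NaSCN control wells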
# AddAB inh: growth inhibition of E. coli expressing H. pylori AddAB, primary screen, AddAB inhibitor project, absorbance; 330,000 compounds, 0.29% hits; inhibition, % at 11.9 µM; AID 435030, 2010; in the data active = inhibition above about 12%;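 also: 0% = vehicle wells of infected cells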
# AddAB conf: growth loss of phage-infected E. coli expressing H. pylori AddAB, confirmation, AddAB inhibitor project, absorbance, E. coli V3065, T4 phage, triplicate; 880 compounds, 64% hits; shares compounds with AddAB inh; inhibition, % at 11.9 µM; OD; T4 phage with gene 2 nonsense mutations;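 active = mean inhibition above a set limit taken from the earlier primary screen, cut at about 13% in these data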;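 also: higher means less bacterial growth since AddAB block lets phage replicate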
# RecBCD counter: growth loss of RecBCD+ E. coli with mutant T4 phage, counter-screen for AddAB inhibitor project, absorbance, V66 E. coli | 880 compounds, 73% hits | AID 488955, 2010 | shares compounds with AddAB inh | OD growth | inhibition, % at 11.9 µM;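 active = mean inhibition above the mean of solvent-only control wells plus 3 SD, cut at about 4% in these data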;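 also: optical density read after an 18 h incubation at 37 °C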
# Bact viability: bacterial viability inhibition counter-screen, confirmation, counter-screen for AddAB inhibitor project, absorbance. shares compounds with AddAB inh. absorbance (AddAB counterscreen). inhibition, % at 11.9 µM. 880 compounds, 35% hits; in the data active = inhibition above about 25%
# RecBCD conf: growth loss of phage-infected RecBCD+ E. coli, confirmation, RecBCD inhibitor project, absorbance, E. coli V66, T4 gene 2 phage. shares compounds with phage Ecoli inh. E. coli V66 + T4 2- phage, growth OD. inhibition, % at 11.9 µM. 890 compounds, 45% hits. AID 651982, 2013;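 active = mean inhibition over triplicates exceeding the hit threshold derived in the original primary screen, cut at about 11% in these data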
# Ecoli viability: E. coli viability inhibition, counter-screen for RecBCD inhibitor project, absorbance, high throughput. inhibition, % at 11.9 µM. absorbance (OD) growth. 890 compounds, 29% hits. shares compounds with phage Ecoli inh. AID 651983, 2013; in the data active = inhibition above about 20%;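 also: E. coli strain V66 grown with compound alone and no phage infection; 0% = bacteria with DMSO vehicle only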
# AddAB phage OD: growth loss of phage-infected AddAB-carrying E. coli, confirmation, counter-screen for RecBCD inhibitor project, absorbance, E. coli V3065, T4 phage | shares compounds with phage Ecoli inh | E. coli expressing H. pylori AddAB + T4 phage, OD growth; gene 2 mutant T4, recBCD-deleted host | inhibition, % at 11.9 µM | 890 compounds, 45% hits | AID 651984, 2013;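 active = mean inhibition above the solvent-only control wells' mean plus 3 SD, cut at about 22% in these data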;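 also: higher means less bacterial growth from phage killing when AddAB is blocked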
# An asterisk follows results filed as active; . = no result shown.
SMILES,E coli growth-1,phage Ecoli inh,E coli growth-2,Tat export inh,AddAB inh,AddAB conf,RecBCD counter,Bact viability,RecBCD conf,Ecoli viability,AddAB phage OD
N#Cc1ccccc1COc1ccc(C=CC(=O)O)cc1,0.71,.,.,.,.,.,.,.,.,.,.
CCn1cc(C(=O)O)c(=O)c2cc(F)c(N3CCN(C(=S)NC(=O)c4ccc(F)c(F)c4)CC3)cc21,0.07*,99*,98*,91*,98*,100*,87*,99*,103*,103*,104*
COc1cc(C=NNC(=O)c2ccc(Cn3cc(Br)c([N+](=O)[O-])n3)o2)cc(OC)c1O,0.68,.,.,.,.,.,.,.,.,.,.
Nc1ccc(CCC(=O)N2CCCC2)cc1,0.71,2,.,2,.,.,.,.,.,.,.
Cc1ccc(-c2[nH]c3cc(C(=O)NCCCn4ccnc4)ccc3c(=O)c2O)cc1,0.68,11*,8,-3,11,.,.,.,3,5,7
Cc1cc(C)c2c(N=NN3CCCCC3)[nH]nc2n1,0.65,14*,89*,-7,98*,91*,7.7*,43*,9,10,53*
CC(=O)NC(CC(=O)N(C)Cc1c(F)cccc1Cl)c1ccccc1 (centres undefined),0.69,1,3,5,2,.,.,.,.,.,.
CC(C)CC(CN(C)N=O)N(CC(Cc1ccccc1)N(CCc1ccccc1)N=O)N=O (centres undefined),0.73,.,.,.,.,.,.,.,.,.,.
O=C(N/N=C/c1c(O)ccc2ccccc12)c1cccc(C(F)(F)F)c1,.,18*,22*,-5,28*,14*,17*,7,8,13,20
CCCCCCNC(=O)c1cn(CC)c2cc(N3CCN(C)CC3)c(F)cc2c1=O,0.067*,98*,97*,79*,98*,101*,100*,101*,101*,102*,101*
O=C(NNC(=S)Nc1ccc(Cl)c(Cl)c1)c1ccccn1,0.57,17*,17*,3,14*,26*,17*,25*,14*,14,34*
O=Cc1ccc2ccc3cccnc3c2n1,0.68,2,5,-13,5,.,.,.,.,.,.
O=C(NCCc1ccc(Cl)cc1)C1CCN(S(=O)(=O)c2cccc3nonc23)CC1,0.76,-1,-2,-1,5,.,.,.,.,.,.
CCOc1ccc(NC(=O)Cn2cc(C(=O)c3ccco3)c3ccccc32)cc1,0.63,12*,14*,2,13*,10,9.7*,12,7,11,5
COC(=O)c1c(NC(=O)c2ccc([N+](=O)[O-])o2)sc2c1CCN(C(C)C)C2,.,31*,100*,26,101*,98*,98*,99*,100*,102*,102*
Cc1ccc(SCCn2nc(C(=O)O)c3ccccc3c2=O)cc1,0.74,1,2,13,5,.,.,.,.,.,.
CCCC(=O)NC(c1ccccc1)c1ccc2cccnc2c1O (centres undefined),.,20*,32*,4,24*,26*,25*,21,18*,24*,29*
